In PubChem BioAssay (NCI):
The panel holds about 83,000 compounds, 20% with a hit somewhere; the sample as a whole holds those more often.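 Note: values are percent growth. 100 is the growth of untreated cells, values between 100 and 0 indicate rising inhibition; between -100 and 0 indicates cell death.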 Values without a mark were called inactive. Calls of active or inactive are those of the source. How the source made its calls: active means growth percent below 10; inactive means the rest.

test system: MDA-MB-468 breast; assay: NCI-60 one-dose screen, 48 h (100 = growth as untreated, 0 = no growth, -100 = all killed); conditions: 10 µM unless noted

| SMILES | growth |
| --- | --- |
| Oc1ccc(C2c3ccccc3Oc3ccccc32)c2cccnc12 | 9.14% (active) |
| CC1(C)OC2[C@@H](CNC(=O)NC(=O)NC(=O)CI)O[C@@H](n3cnc4c(NC(=O)Nc5ccccc5)ncnc43)[C@H]2O1 (some centres undefined) | 64% |
| O=C1c2ccccc2C(=O)c2c1ccc1[nH]c(CCl)nc21 | -28.6% (active) |
| CCc1c(C)[nH]c(=O)c(C(N)=O)c1C#N | 105% |
| O=S(=O)(NCCCNc1cc(-c2cn(-c3ccccc3)nc2-c2cccc(O)c2)ccn1)c1ccc(C(F)(F)F)cc1 | 3.04% (active) |
| CC1(C)[C@H](O)CC[C@]2(C)[C@@H]1CC[C@@]13C[C@@H](CC[C@H]12)[C@@](O)(CO)C3 | 106% |
| O=C1NN(C(=O)c2ccc(O)cc2)C(c2ccccc2)=N/C1=C\c1cn(-c2ccccc2)nc1-c1ccccc1 | 110% |
| COC(=O)C1=C(C(=O)ONCCN(C)C)C2C=CC1(C(Cc1ccccc1)Nc1ccc(F)cc1)O2 (centres undefined) | 75.3% |
| Cn1cccc1C(=O)C1C(c2cccc([N+](=O)[O-])c2)C2C3CCCCC3CN2C12C(=O)Nc1ccc(Cl)cc12 (centres undefined) | 32% |
| Cc1cc(C)c2c(c1)N1OC(C2)C[C@H]1/C=C/c1ccccc1 (some centres undefined) | 92.4% |
| O=C1C(N2CCN(c3ccccc3)CC2)=C(Cl)C(=O)c2ncccc21 | -62.8% (active) |
| Cc1cc(=O)oc2cc(OCCn3c(C)nn(-c4ccc(Cl)cc4)c3=O)ccc12 | 16.1% |
| COc1ccc(Nc2ncccc2NC(=O)c2cn(Cc3cccc(Oc4ccccc4)c3)nn2)cc1 | 89.8% |
| CCCOC(=O)N[C@H]1CCc2c(Cl)c(OC)c(OC)c(OC)c2-c2ccc(SC)c(=O)cc21 | -18.6% (active) |
| C#C[C@]1(O)CC[C@H]2[C@@H]3CC=C4c5sc(N6CCN(C)CC6)nc5CC[C@]4(C)[C@H]3CC[C@@]21C | 47.6% |
| c1ccc2c(c1)Nc1ccncc1S2 | 107% |
| CCC(C)[C@H]1OC(=O)[C@H](C(C)C)N(C)C(=O)[C@@H](C(C)C)OC(=O)[C@H](C(C)C)N(C)C(=O)[C@@H](C(C)CC)OC(=O)[C@H](C(C)C)N(C)C1=O (some centres undefined) | -0.281% (active) |

| SMILES | growth |
| --- | --- |
| NS(=O)(=O)c1ccc(CCN2C(=O)/C(=C\c3ccc(Cl)cc3)C=C2c2ccc(Oc3ccccc3)cc2)cc1 | 76.7% |
| S=c1[nH]nc(Cc2ccccc2)c(=S)[nH]1 | 94.7% |
| CCCCCCCCCCCCCCCCCC1=NC(C)(C)CN1CCO | -69% (active) |
| Cc1ccc(NCCNCC(O)CO)c2c(=O)c3ccccc3sc12 (centres undefined) | -46.4% (active) |
| CC(=O)c1cc2ccccc2o1 | 109% |
| NC1N=C(SCC(=O)N2CCN(c3cc4c(cc3F)c(=O)c(C(=O)O)cn4C3CC3)CC2)NC(=O)/C1=C/c1ccc(Cl)cc1 (centres undefined) | 111% |
| CC1=C2[C@@H](CC1)[C@]1(C)O[C@@](C(C)C)(C[C@H]1OC(=O)CO)[C@H]2OC(=O)CCCc1ccccc1 | 88.3% |
| Cc1cccc(-c2cn3ccnc3c(-c3ccc4ncn(Cc5ccccc5)c4c3)n2)c1 | 83.4% |
| COc1ccc(NC(=O)c2ccc(C(=O)Nc3ccc(OC)cc3OC)cc2)c(OC)c1 | 85% |
| CCOC(=O)c1cn2ncnc(Oc3ccc(NC(=O)NC4CC4)c(Cl)c3)c2c1C | 90.1% |
| O=C(CNC(=O)OCc1ccccc1)NCC(=O)Oc1ccc([N+](=O)[O-])cc1 | 106% |
| CCn1c(Sc2nnc(NC(C)=O)s2)nc2c1c(=O)n(C)c(=O)n2C | 87.5% |
| COc1ccc(-c2cnc3c(-c4cccc5cnccc45)cnn3c2)cc1 | 47.9% |
| CN1CCN(Cc2ccc(NC(=O)c3nc4ccc5[nH]ncc5c4c4c3CCC4)cc2C(F)(F)F)CC1 | -59.2% (active) |
| CCCN1C(=O)/C(=c2\sc3n(c2=O)C2C(NN=3)N(CC)C(=O)N2CC)c2ccccc21 (centres undefined) | 4.78% (active) |
| CCCCCCNC(=O)Oc1ccc(/C(=C(/C)c2ccc(Cl)cc2)c2ccc(OCCN3CCCC3)cc2)cc1 | 62.6% |
| C=C(C)[C@@H]1CC[C@]2(C(=O)OCCOCCOCC[P+](c3ccccc3)(c3ccccc3)c3ccccc3)CC[C@]3(C)[C@H](CC[C@@H]4[C@@]5(C)CC[C@H](OC(C)=O)C(C)(C)[C@@H]5CC[C@]43C)[C@@H]12 | -76.5% (active) |
